The list is not random: actives were taken first. Their share in the collection is about 0.69%.
PKM2 act: activators of human pyruvate kinase M2; Potency, µM (series often up to 57.5 µM), for inactives: at the highest dose activation, most hits filed as activators; AID 1631; purified PKM2, Kinase-Glo ATP luminescence, activation; response scale: 0% is enzyme alone, no compound; hit rate 0.34% among 260,000; note: potency is the fitted concentration of half-maximal effect; % is set by controls: 0 for no effect and ±100 for the full control effect; nearly all actives have a fitted effect of over 55% in size
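Purified hPK-M2 (>95% pure) converted ADP (0.1 mM final) to ATP with 0.5 mM PEP in 50 mM imidazole pH7.2, KCl, MgCl2, Tween 20, BSA; 1 h at room temperature. ATP detected by Kinase-Glo luminescence.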
Integrin act MD: activates integrin-mediated alleviation for muscular dystrophy. hit rate 0.064% among 350,000. Potency, µM (top dose mostly 38.3 µM), without a hit: top-dose activation, actives largely listed as activators. alpha7betagal myoblasts, beta-gal FDG fluorescence, 48 h;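 note: potency is the fitted concentration of half-maximal effect; 100% = response of the positive control SU9516; nearly all actives have a fitted effect of over 60% in size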
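alpha7betagal+/- myoblasts (passage 13, 250/well) treated 48 h at 37C with compounds at 1:260 dilution of DMSO stock. Lysed, then beta-galactosidase activity read as FDG fluorescence (ex 480/em 540) after 30 min, with pre-read for autofluorescence.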
IL2 activator: IL-2 activation. IL-2 activation reporter assay, cell-based qHTS; stimulated with anti-CD3/CD4/CD28 beads; in transgenic mouse T cells. hit rate 0.065% among 360,000. activation, % (series mostly up to about 46 µM). AID 652025; in the data active = activation above about 50%; inconclusive = mostly about 30% to 49%; note: 0% is about no effect
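Readout: EGFP and DsRed signals by fluorescent plate cytometry. Unstimulated transgenic mouse T cells received compound 60 min before antibody-bead stimulation, then incubated 18 h at 37 degrees C.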
A-T KAP1 phos: potential ataxia-telangiectasia treatment; F2112 A-T fibroblasts, KAP-1 phosphorylation AlphaLISA; neocarzinostatin DNA damage 30 min before lysis; Potency, µM (top dose mostly 57.5 µM), for inactives: at the highest dose activation, most hits filed as activators; hit rate 0.19% among 320,000; note: potency is the fitted concentration of half-maximal effect; % of control where 0% means no effect; nearly all actives have a fitted effect of over 45% in size
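hTERT-immortalized A-T patient fibroblasts (F2112), 500 cells/well in OPTI-MEM, 1% FBS, got compounds for 60 min, then NCS for 30 min at 37C. Lysates were then assayed for phospho-KAP-1 by AlphaLISA (anti-pKAP1 donor, anti-KAP1 acceptor beads), 6 hr at 25C.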
Tb PFK inh-1: T. brucei PFK enzyme inhibition; O15648; hit rate 0.17% among 330,000; T. brucei PFK, ADP-Glo luminescence; Potency, µM (series often up to 57.5 µM), inactives show at the top dose activity, negative = inhibition, actives largely listed as inhibitors; AID 485367;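 note: potency is the fitted concentration of half-maximal effect; 0% = uninhibited 1x PFK enzyme wells and -100% = no-enzyme wells; nearly all actives have a fitted effect of over 60% in size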
Target sequence (O15648 whole entry, looked up): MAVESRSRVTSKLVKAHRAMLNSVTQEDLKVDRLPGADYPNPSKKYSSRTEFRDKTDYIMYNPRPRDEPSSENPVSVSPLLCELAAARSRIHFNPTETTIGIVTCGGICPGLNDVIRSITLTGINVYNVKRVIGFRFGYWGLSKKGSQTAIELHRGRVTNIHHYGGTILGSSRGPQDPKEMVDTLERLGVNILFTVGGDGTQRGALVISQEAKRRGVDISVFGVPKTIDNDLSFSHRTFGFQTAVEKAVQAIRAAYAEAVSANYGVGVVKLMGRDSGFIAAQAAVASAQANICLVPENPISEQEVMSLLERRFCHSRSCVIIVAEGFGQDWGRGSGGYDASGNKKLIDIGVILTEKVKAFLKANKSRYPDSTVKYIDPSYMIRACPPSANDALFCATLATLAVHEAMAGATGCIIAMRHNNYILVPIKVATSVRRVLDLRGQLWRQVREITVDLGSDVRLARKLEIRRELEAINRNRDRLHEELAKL
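Activity is normalized to no-enzyme wells (full inhibition) and 1.25 nM enzyme wells (no inhibition). Reaction: 0.5 mM F6P, 0.1 mM ATP, 45 min RT, ADP-Glo luminescence; concentration-response curves fitted and classed by quality.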
TCR activator: activates T cell receptor signaling; primary human leukocytes, anti-CD3, IL-2 HTRF, 48 h; Potency, µM (titrated, usually from 9.22 µM), for inactives: at the highest dose activation of IL-2 secretion, most hits filed as activators; 330,000 tested, under 10 active; AID 504894; note: % of control where 0% means no effect
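HTRF read-out of IL-2 secretion: europium cryptate donor excited at 320nm, d2 acceptor emission at 665nm. Cells were primary human leukocytes incubated 48 hr with compounds and a-CD3 beads, supplying TCR signal only.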
TbPFK ATP: inhibits T. brucei PFK measured by ATP depletion | Tb PFK enzyme, ATP depletion, Kinase-Glo Plus luminescence | hit rate 47% among 1,100 | Potency, µM (series often up to 57.5 µM), inactives show at the highest dose inhibition | shares compounds with Tb PFK inh-1 | AID 504636; calls by dose curve; note: potency is the fitted concentration of half-maximal effect; nearly all actives have a fitted effect of over 60% in size
Tb PFK inh-2: T. brucei PFK enzyme inhibition, hit validation; shares compounds with Tb PFK inh-1; purified T. brucei PFK, ADP-Glo luminescence, 45 min; Potency, µM (series often up to 57.5 µM), for inactives: at the top dose activity change, negative = inhibition, usual class: inhibitors; hit rate 41% among 1,100; AID 504637;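 note: potency is the fitted concentration of half-maximal effect; plate controls were full PFK enzyme control for no effect and no enzyme control for full effect; nearly all actives have a fitted effect of over 60% in size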
* marks the source's active call; other numbers are inactive results; [ ] = dose if it differs, or a comment. Unless noted, calls come from the whole dose curve; as a rule, active = well fitted curve in the direction sought with a large enough effect; inconclusive = small, poorly fitted or top-dose-only effect, or another doubt; inactive = no such curve, though single readings can be large; an effect the other way counts as inactive or inconclusive.

Screening Fc1ccc(C2CC(c3ccco3)=Nc3ccccc3S2)cc1 (stereo unspecified) returned PKM2 act -10%, Integrin act MD 5%, IL2 activator 0, A-T KAP1 phos -2%, Tb PFK inh-1 inconclusive, TCR activator 3%, TbPFK ATP 7% and Tb PFK inh-2 -12%.
CCn1c(=O)c(C(=O)Nc2nc3ccccc3[nH]2)c(O)c2ccccc21 was read as PKM2 act -3%, Integrin act MD -27%, IL2 activator -4, A-T KAP1 phos 1%, Tb PFK inh-1 inconclusive, TCR activator -6%, TbPFK ATP -32% and Tb PFK inh-2 inconclusive.
`Nc1ncnc2c1ccn2[C@@H]1O[C@H](CO)[C@@H](O)[C@H]1O` gave Integrin act MD -49%, IL2 activator 1 and TCR activator 8%.
`COc1cc2c(c(OC)c1OC)-c1ccc(SC)c(=O)cc1C(NC(C)=O)CC2` (stereo unspecified) gave Integrin act MD 8%, IL2 activator 0 and TCR activator -1%.
Screening CC(C)N(C(=O)CSc1nnc(CNc2ccc(F)cc2)o1)C(C)C returned PKM2 act 1%, Integrin act MD -23%, IL2 activator 0, A-T KAP1 phos 6%, Tb PFK inh-1 17µM*, TCR activator 13%[46.1 µM], TbPFK ATP inconclusive and Tb PFK inh-2 inconclusive.
CCCCn1nnnc1C(CCSC)N1CCC(n2c(=O)[nH]c3ccccc32)CC1 (stereo unspecified) was read as IL2 activator 1.
Cc1nn(CC(=O)N2CCN(c3cccc(C(F)(F)F)c3)CC2)c(=O)c2cccn12 was read as Integrin act MD inconclusive, IL2 activator -3, A-T KAP1 phos 1%, Tb PFK inh-1 inconclusive, TCR activator 2%, TbPFK ATP inconclusive and Tb PFK inh-2 -22%.
Screening CCN(CC)C(=O)c1ccc(NC(=O)COC(=O)c2ccc(Cl)s2)cc1 returned Integrin act MD -19%, IL2 activator -1, A-T KAP1 phos 0% and Tb PFK inh-1 0%.
For CN(C)C1(CNC(=O)Nc2ccc(Cl)c(Cl)c2)CCCCC1 the results were Integrin act MD -36%, IL2 activator -1, A-T KAP1 phos 2%, Tb PFK inh-1 -6% and TCR activator 2%.
`CC(C)c1c(Cl)c(O)c(-c2ccccc2)c(=O)n1-c1ccc(F)cc1` gave PKM2 act -14%, Integrin act MD 4%, IL2 activator -1, A-T KAP1 phos -1%, Tb PFK inh-1 inconclusive, TCR activator -2%[46.1 µM], TbPFK ATP inconclusive and Tb PFK inh-2 inconclusive.
O=C(CCCn1c(SCC(=O)c2ccc(O)c(O)c2)nc2ccccc2c1=O)NCC1CCCO1 (stereo unspecified) was read as PKM2 act 2%, Integrin act MD 0%, IL2 activator -1, Tb PFK inh-1 inconclusive, TCR activator 9%, TbPFK ATP inconclusive and Tb PFK inh-2 inconclusive.
`O=[N+]([O-])c1ccc(C2CC(c3ccccc3)=Nc3ccccc3S2)cc1` (stereo unspecified) gave PKM2 act -3%, Integrin act MD -23%, IL2 activator -1, A-T KAP1 phos -4%, Tb PFK inh-1 inconclusive, TCR activator 2%, TbPFK ATP 7% and Tb PFK inh-2 1%.
`COc1cccc(CNc2ccc(F)c([N+](=O)[O-])c2)c1O` gave PKM2 act inconclusive, Integrin act MD -12%, IL2 activator -5, A-T KAP1 phos 0%, Tb PFK inh-1 inconclusive, TCR activator 0%, TbPFK ATP 19µM* and Tb PFK inh-2 30µM*.
O=C(Nc1cnn(Cc2ccc(Cl)c(Cl)c2)c1)C12CC3CC(CC(C3)C1)C2 was read as PKM2 act 4%, Integrin act MD 4%, IL2 activator -4, A-T KAP1 phos 3%, Tb PFK inh-1 inconclusive, TCR activator -14%[46.1 µM], TbPFK ATP inconclusive and Tb PFK inh-2 inconclusive.
`O=C(NN1C(=O)CSC1=S)C(=O)NN1C(=O)CSC1=S` gave Integrin act MD 8%, IL2 activator -1, A-T KAP1 phos 4%, Tb PFK inh-1 inconclusive, TCR activator -7%, TbPFK ATP inconclusive and Tb PFK inh-2 -9%.
CC(C)(C)c1cc([N+](=O)[O-])cc(C(C)(C)C)c1O was read as PKM2 act 2%, Integrin act MD -23%, IL2 activator -5, A-T KAP1 phos 4%, Tb PFK inh-1 -14% and TCR activator -5%.
Screening O=[N+]([O-])c1ccccc1CCl returned IL2 activator -1, A-T KAP1 phos -8%, Tb PFK inh-1 -1% and TCR activator -3%.
For CCc1cc(CNC(=O)c2ccc(OC3CCN(CCc4ccccc4)CC3)cc2)on1 the results were PKM2 act 13%, Integrin act MD -36%, IL2 activator -3, A-T KAP1 phos 4%, Tb PFK inh-1 15µM*, TCR activator 0%, TbPFK ATP 17µM* and Tb PFK inh-2 21µM*.
CCOC(=O)c1cn(Cc2cccc(Cl)c2)nn1 was read as PKM2 act 2%, Integrin act MD -3%, IL2 activator -1, A-T KAP1 phos 4%, Tb PFK inh-1 inconclusive, TCR activator 1%[46.1 µM], TbPFK ATP 27µM* and Tb PFK inh-2 inconclusive.
`Cc1ccc2nc(C)n(-c3ccc(F)cc3)c(=O)c2c1` gave PKM2 act -2%, Integrin act MD 5%, IL2 activator 2, A-T KAP1 phos 3%, Tb PFK inh-1 4% and TCR activator 2%.
For C[n+]1cccc2cccc([O-])c21 the results were PKM2 act 12%, Integrin act MD -2%, IL2 activator 0, A-T KAP1 phos -7%, Tb PFK inh-1 inconclusive, TCR activator 5%, TbPFK ATP inconclusive and Tb PFK inh-2 inconclusive.
`N#CCCn1cc(C(=O)Nc2ccc([N+](=O)[O-])cc2)c(-c2ccccc2)n1` gave PKM2 act -2%, Integrin act MD 21%, IL2 activator 1, A-T KAP1 phos -7%, Tb PFK inh-1 9% and TCR activator 1%.

Bioassay records deposited in PubChem BioAssay by National Center for Advancing Translational Sciences (NCATS).
